# AmpC inh no detg: AmpC beta-lactamase inhibition without detergent; Potency, µM (titrated, usually from 57.1 µM), for the others: at the top dose activity change, negative = inhibition, hits mostly inhibitors; actives 0.52% (n = 330,000); AmpC nitrocefin hydrolysis, absorbance 480 nm, 0.0001% Triton; AID 485341;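 note: plate controls were no compound for no effect and no enzyme for full effect; nearly all actives have a fitted effect of over 20% in size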
# Target sequence (P00811 whole entry, looked up): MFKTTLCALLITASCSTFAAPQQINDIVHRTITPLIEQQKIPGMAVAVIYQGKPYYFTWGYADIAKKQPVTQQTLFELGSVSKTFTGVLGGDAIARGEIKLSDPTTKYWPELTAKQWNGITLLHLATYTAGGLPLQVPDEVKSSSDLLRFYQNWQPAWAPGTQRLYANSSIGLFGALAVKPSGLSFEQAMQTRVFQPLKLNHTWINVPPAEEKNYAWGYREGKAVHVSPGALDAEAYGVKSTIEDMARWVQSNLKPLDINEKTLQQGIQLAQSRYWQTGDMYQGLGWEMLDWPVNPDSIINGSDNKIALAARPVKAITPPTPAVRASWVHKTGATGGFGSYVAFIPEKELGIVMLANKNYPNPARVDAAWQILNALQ
#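 20 mM phosphate pH 7.0 + 0.01% (detergent screen) or 0.0001% Triton X-100; 5.3 nM AmpC reagent; cpd preinc 15 min RT; nitrocefin (800 uM stock) to start; A480 q20 s × 4 min; Activity was normalised to no-enzyme and no-compound control wells.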
# Sm TGR block: inhibitors of Schistosoma mansoni thioredoxin glutathione reductase; actives 3% (n = 360,000); Q962Y6; AID 485364; Potency, µM (doses to about 114 µM), for inactives: at the top dose activity change, negative = inhibition, most hits filed as inhibitors; purified TGR, DTNB reduction, TNB absorbance 405 nm; note: nearly all actives have a fitted effect of over 60% in size
#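 TGR 20 nM + NADPH 100 uM (dispensed conc.), cpd preinc 15 min RT; start with NADPH (500 uM addition) then DTNB (15 mM addition). Kinetic TNB absorbance, 405 nm filter. Four-parameter Hill fit across titration.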
# AmpC inh detg: AmpC beta-lactamase inhibition with detergent present; AmpC hydrolysis of nitrocefin, absorbance 480 nm, 0.01% Triton; Potency, µM (highest dose often 114 µM), inactives show at the top dose activity change, negative = inhibition, hits mostly inhibitors; AID 485294; P00811; actives 0.041% (n = 370,000);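 note: 0% = no-compound wells and -100% = no-enzyme wells; nearly all actives have a fitted effect of over 25% in size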
#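 20 mM phosphate pH 7.0 + 0.01% (detergent screen) or 0.0001% Triton X-100; 5.3 nM AmpC reagent; cpd preinc 15 min RT; nitrocefin (800 uM stock) to start; A480 q20 s × 4 min; Activity was normalised to no-enzyme and no-compound control wells.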
# Numbers without * were called inactive; ? = inconclusive; · = no result shown; ! = repeats disagree. Hits are enriched below; roughly 3.3% of the tested compounds scored in any of these assays. Calls come from the whole dose curve; as a rule, active = well fitted curve in the direction sought with a large enough effect; inconclusive = small, poorly fitted or top-dose-only effect, or another doubt; inactive = no such curve, though single readings can be large; an effect the other way counts as inactive or inconclusive. Unless noted, % is set by controls: 0 for no effect and ±100 for the full control effect; potency is the fitted concentration of half-maximal effect.
SMILES,AmpC inh no detg,Sm TGR block,AmpC inh detg
CC(C)(C)C1=C(C#N)C(c2cc3c(cc2Br)OCO3)C(C#N)=C(N)O1 (configuration not stated),-10%,2.8µM*,-11%
CC1(C(=O)NNC(=O)c2ccc(=O)oc2)CC1Br (configuration not stated),-35%,10µM*,7%
Cc1c(NC(=O)c2cccs2)c(=O)n(-c2ccccc2)n1C,-1%,0%,4%
Cc1cc(=O)oc(C)c1C(=O)NNC(=O)C1(C)CC1Br (configuration not stated),-9%,2%,-1%
Cc1ccc(S(=O)(=O)c2nnn3c2nc(NCc2ccc(F)cc2)c2sccc23)cc1C,·,5%,-8%
Cc1ccc(C(=O)C[n+]2cccc3ccccc32)cc1,0.16µM*,0%,0%
COc1cccc(Cn2c(C)c(CNC3CCCCC3)c(C(=O)O)c2C)c1,·,4%,16%
O=[N+]([O-])c1ccc(S(=O)(=O)N/N=C/c2ccco2)cc1,-30%,-15%,1%
COc1ccc(NC(=O)c2ccco2)cc1NC(=O)COc1ccccc1Cl,·,-2%,19%
O=C(c1ccco1)n1nc(-c2ccc(Cl)cc2)nc1NCc1ccc(F)cc1,·,-1%,-2%
COCCCNC(=O)CN1C(=O)COc2ccc(S(=O)(=O)N3CCCC3)cc21,·,-7%,?
C=CCn1c(O)c(N=O)c2ccccc21,-10%,10%,-5%
COc1ccc(NC(=O)CCCn2nc(C)c3sc4ccccc4c3c2=O)cc1,·,5%,19%
O=C(N/C(=C/c1ccco1)C(=O)N1CCc2ccccc21)c1ccco1,-39%,32µM*,1%
COc1ccc(NC(=O)c2c(NCc3ccc(N(C)C)cc3)sc3c2CCC3)cc1,·,32µM*,-5%
Cc1ccc(NCCC(=O)c2ccc(Br)cc2)cc1,-21%,7.1µM*,-1%
Cc1c(CCC(=O)NCCc2ccccc2F)c(=O)oc2cc(O)ccc12,·,14%,5%
Cc1cccc(Cn2cc3c(=O)n(CC(=O)Nc4ccc(C)c(F)c4)nc-3c3cc(F)ccc32)c1,·,0%,8%
Cc1ccccc1CN1c2ccccc2-c2nc(SCC(=O)Nc3cc(F)ccc3F)ncc2S1(=O)=O,·,2%,3%
Cc1ccccc1CN1CCNC(=O)C1CC(=O)N(C)CCC1CCOCC1 (configuration not stated),43%,?,-2%
CC(NC(=O)Cn1ncc(Cl)c(Cl)c1=O)C12CC3CC(CC(C3)C1)C2 (configuration not stated),-23%,40µM*,-7%
O=C(NCCCc1nc2ccccc2n1Cc1ccccc1Cl)c1ccco1,·,0%,10%
CCOC(=O)c1cccc(NC(=O)c2cc3c(Cl)nc4ccc(C)cc4c3s2)c1,·,-4%,-5%
COc1ccc(C2C=C(c3ccccc3)Nc3nc(NS(=O)(=O)c4ccc(C)cc4)nn32)cc1 (configuration not stated),·,-6%,-14%
Cc1[nH]c2ccccc2c1C(c1ccncc1)N1CCN(c2ccc(F)cc2)CC1 (configuration not stated),?,8.9µM*,5%
SMILES,AmpC inh no detg,Sm TGR block,AmpC inh detg
COc1ccc(S(=O)(=O)N(CCc2ccccc2)CC(=O)NCc2ccc(C)cc2)cc1,·,-4%,9%
Cc1cccc(C)c1OCc1nc2c3cnn(-c4ccccc4Br)c3ncn2n1,·,2%,-6%
O=C(O)/C=C\C(=O)NCc1ccccc1,-6%,-17%,-3%
CCCc1cc(=O)n2c(C(=O)Nc3ccc(OCC)cc3)c(C(=O)Nc3ccc(C)cc3)sc2n1,·,8%,5%
CCOc1cc(Br)c(C2C(C(=O)OC)=C(C)NC3=C2C(=O)c2ccccc23)cc1OCC (configuration not stated),·,22µM*,-8%
COC(=O)c1ccc(NC(=O)CC2C(=O)N(c3ccccc3)C(=O)N2Cc2ccco2)cc1 (configuration not stated),·,?,4%
CSc1ncc(/C=C2/C(=O)NC(=O)N(c3ccc(C(C)C)cc3)C2=O)cn1,-38%,11µM*,-5%
Cc1ccc(CN(C)C(=O)c2cc(COc3cccc(C(F)(F)F)c3)on2)o1,17%,10µM*,-1%
CC(C)c1ccc2c(c1)NC(c1ccc(F)cc1)=NC(c1cccs1)=N2,·,-2%,8%
COc1ccc(-c2nc(C#N)c(N3CCCCC3)o2)cc1,8%,-15%,-8%
CCCN1CCC(=O)N([C@H](CSc2ccc(C)cc2)c2ccccc2)CC1,101%,45µM*,7%
Cc1ccc(Cl)cc1NC(=O)C(=O)NCC(c1cccnc1)N1CCc2ccccc21 (configuration not stated),·,-5%,1%
Cc1nc(S(=O)(=O)c2ccc(Cl)cc2)c(NCc2ccccc2)o1,-55%,40µM*,56µM*
CSc1nc(N(CCO)CCO)c2sc3nc(-c4ccco4)c4c(c3c2n1)CCC4,153%,2.5µM*,2%
CCOc1ccccc1NC(=O)c1nc(SC(C)C)ncc1Cl,·,2%,1%
Cc1ccc(C)c(CN2CCC(CNC(=O)C(CC(C)C)N3Cc4ccccc4C3=O)CC2)c1 (configuration not stated),·,4%,11%
CN(CC(=O)Nc1ccc(F)cc1F)S(=O)(=O)c1cccc2nsnc12,·,5%,-1%
O=[N+]([O-])c1ccc(/C=N/NS(=O)(=O)c2ccc(Cl)cc2)o1,-9%,13µM*,-3%
Cc1ccc(C2c3c(oc4ccccc4c3=O)C(=O)N2CCCN2CCOCC2)o1 (configuration not stated),-8%,?,-5%
CCCCc1nn2c(C)c(-c3ccc(OCC)cc3)nc2s1,·,-9%,-2%
Cc1oc(-c2ccc(Cl)cc2)nc1CS(=O)CC(=O)NC1CCCCC1 (configuration not stated),15%,11µM*,-1%
COc1ccc(/C=C2\SC(=S)N(C(Cc3ccccc3)C(=O)O)C2=O)cc1 (configuration not stated),-22%,7%,-8%
COc1ccccc1CNC(=O)c1ccc(CS(=O)Cc2cccc(Cl)c2)o1 (configuration not stated),46%,22µM*,1%
O=C(CSc1nnc(C2CC2)n1-c1ccccc1)NCc1ccco1,-13%,?,-9%
CCOc1ccc(NC(=S)NC(=O)c2ccco2)cc1,-11%,13µM*,-4%
COc1ccc(N2CCN(C(=O)Cc3noc4ccc(C)cc34)CC2)cc1,·,-7%,5%
Cc1ccc(S(=O)(=O)Nc2nnc(C3CCCCC3)s2)cc1,-30%,-8%,-1%
COc1ccc(S(=O)(=O)Nc2ccc(O)c3ccccc23)cc1,?,20µM*,?
